Experimental findings from PubChem BioAssay (NCI) are described below.

About 83,000 compounds went through this panel and 20% of them were active in at least one assay; those are over-represented in the sample as a whole.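 Single-concentration screen, 48 h exposure, 96-well plates. Endpoint: percent growth. Below 10 = active.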 Values without a mark were called inactive. Active and inactive are the calls of the source.

Test systems include NCI-H23 lung; NCI-H226 lung; NCI-H322M lung; HOP-62 NSCLC; NCI-H460 lung; NCI-H522 lung; A549/ATCC NSCLC; 786-0 renal; COLO 205 colon; DU-145 prostate; K-562 leukemia; MALME-3M melanoma; MDA-MB-231 breast; RXF 393 renal; SF-268 CNS; SF-295 CNS; SF-539 CNS; UACC-257 melanoma; M14 melanoma; HCT-15 colon.
Holding throughout (assay): NCI-60 one-dose screen, 48 h (100 = growth as untreated, 0 = no growth, -100 = all killed)
Holding throughout (settings): 10 µM

`CCC(=O)N1C/C(=C/c2ccc(Br)cc2)C(=O)/C(=C/c2ccc(Br)cc2)C1`: the growth is -46.2% (active) in the experiment on NCI-H23 lung; -62.8% (active) in the experiment with NCI-H226 lung; -27.2% (active) in the experiment with NCI-H322M lung; -67.4% (active) with HOP-62 NSCLC; -46.8% (active) in the experiment on NCI-H460 lung; -79.6% (active) in the experiment with NCI-H522 lung. For the same compound, the growth in the experiment on A549/ATCC NSCLC was -27.2% (active); in the experiment with 786-0 renal it was -77.3% (active); with COLO 205 colon it was -93.1% (active); in the experiment on DU-145 prostate, -65.4% (active); in the experiment on K-562 leukemia it was 0.563% (active); in the experiment on MALME-3M melanoma it was -67.9% (active). For the same compound, the growth was -46.7% (active) in the experiment on MDA-MB-231 breast; -92.7% (active) with RXF 393 renal; -38.5% (active) with SF-268 CNS; -34.7% (active) in the experiment with SF-295 CNS; -81.2% (active) with SF-539 CNS; -46.1% (active) with UACC-257 melanoma. Besides, the growth in the experiment with M14 melanoma was -76.6% (active); with HCT-15 colon it was -32.3% (active).
`O=C1/C(=C\c2ccc(Br)cc2)CN(C(=O)c2ccccc2F)C/C1=C\c1ccc(Br)cc1`: the growth is 23.5% in the experiment with NCI-H23 lung; -30.3% (active) in the experiment with NCI-H226 lung; 60.7% in the experiment with NCI-H322M lung; -7.85% (active) in the experiment on HOP-62 NSCLC; 43.3% with NCI-H460 lung; -1.44% (active) in the experiment with NCI-H522 lung. The growth with A549/ATCC NSCLC was 2.51% (active); in the experiment with 786-0 renal, -52.4% (active); in the experiment with COLO 205 colon it was 5.27% (active); in the experiment with DU-145 prostate, 6.51% (active); in the experiment on K-562 leukemia, 1.26% (active); in the experiment on MALME-3M melanoma, -2.95% (active). Further, the growth was -4.72% (active) in the experiment on MDA-MB-231 breast; -76.6% (active) with RXF 393 renal; 4.14% (active) with SF-268 CNS; -19.9% (active) in the experiment on SF-295 CNS; 3.38% (active) in the experiment on SF-539 CNS; 30.6% with UACC-257 melanoma. For the same compound, the growth in the experiment with M14 melanoma is -47.8% (active); in the experiment with HCT-15 colon, 5.63% (active).
Regarding `COc1cccc(NC(=O)c2sc3nc4c(cc3c2N)C(O)CCC4)c1` (stereo not given), the growth in the experiment with NCI-H23 lung is 33.1%; in the experiment with NCI-H226 lung, 66.9%; in the experiment with NCI-H322M lung, 44.5%; with HOP-62 NSCLC it was 32.6%; with NCI-H460 lung, 10.2%; in the experiment on NCI-H522 lung, -10.5% (active). In addition, the growth in the experiment on A549/ATCC NSCLC was 22.3%; in the experiment with 786-0 renal, 43.5%; in the experiment on COLO 205 colon it was -7.73% (active); in the experiment with DU-145 prostate it was -10.9% (active); in the experiment on K-562 leukemia, 7.8% (active); with MALME-3M melanoma, 81.3%. Also, the growth in the experiment with MDA-MB-231 breast was 23.9%; in the experiment with RXF 393 renal it was -0.406% (active); in the experiment on SF-268 CNS, 30.6%; in the experiment on SF-295 CNS it was 5.44% (active); in the experiment with SF-539 CNS it was -17.6% (active); in the experiment with UACC-257 melanoma, 55%. The growth is 11.8% in the experiment with M14 melanoma and 19.4% in the experiment with HCT-15 colon.
Consider `COc1cc(-c2nc(Nc3nc4ccccc4s3)[nH]c(=O)c2C#N)cc(OC)c1O`, for which the growth was 105% with NCI-H23 lung; 102% in the experiment on NCI-H226 lung; 124% in the experiment with NCI-H322M lung; 99.5% in the experiment on HOP-62 NSCLC; 105% in the experiment with NCI-H460 lung; 97.2% with NCI-H522 lung. The growth was 106% in the experiment on A549/ATCC NSCLC; 101% in the experiment on 786-0 renal; 100% in the experiment on COLO 205 colon; 113% in the experiment on DU-145 prostate; 100% in the experiment with K-562 leukemia; 118% with MALME-3M melanoma. Besides, the growth in the experiment with MDA-MB-231 breast is 106%; with RXF 393 renal, 105%; in the experiment with SF-268 CNS it was 123%; in the experiment with SF-295 CNS, 116%; in the experiment with SF-539 CNS, 108%; with UACC-257 melanoma, 102%. Further, the figures for the growth with M14 melanoma and with HCT-15 colon were 96.3% and 107%, respectively.
For `NC(=S)N=Nc1c(O)c2ccccc2c2ccccc12`, the growth with NCI-H23 lung was 6.64% (active); in the experiment on NCI-H226 lung it was 94.2%; in the experiment on NCI-H322M lung, 82.3%; in the experiment on HOP-62 NSCLC it was 29.8%; in the experiment on NCI-H460 lung it was 51.9%; in the experiment on NCI-H522 lung, 44.8%. The growth in the experiment on A549/ATCC NSCLC was 23.7%; in the experiment on 786-0 renal, 101%; in the experiment with COLO 205 colon, 92.3%; in the experiment on DU-145 prostate, -8.94% (active); with K-562 leukemia, 42.2%; in the experiment with MALME-3M melanoma, 60.5%. The growth in the experiment with MDA-MB-231 breast was 76.7%; with RXF 393 renal it was 99.4%; in the experiment with SF-268 CNS it was 56.7%; in the experiment on SF-295 CNS, 82.7%; in the experiment on SF-539 CNS, 16.1%; in the experiment on UACC-257 melanoma, -61.3% (active). Moreover, the growth in the experiment with M14 melanoma was -68.6% (active); with HCT-15 colon, 23.3%.
Take `CCCCCCN1CCN(Cc2ccc(N(CC)CC)cc2)C(=O)C1=O`: the growth with NCI-H23 lung was 39.9%; in the experiment on NCI-H226 lung, 64.2%; in the experiment with NCI-H322M lung it was 32%; with HOP-62 NSCLC, 33.3%; in the experiment with NCI-H460 lung it was 10.5%; with NCI-H522 lung, -7.64% (active). Further, the growth with A549/ATCC NSCLC is 21.6%; in the experiment with 786-0 renal it was 51.3%; in the experiment with COLO 205 colon, 6.83% (active); in the experiment with DU-145 prostate, -7.77% (active); in the experiment with K-562 leukemia, 11.7%; in the experiment with MALME-3M melanoma, 10.1%. Further, the growth in the experiment with MDA-MB-231 breast is 44.4%; with RXF 393 renal, 7.71% (active); in the experiment on SF-268 CNS, 42.5%; with SF-295 CNS it was 11.8%; in the experiment on SF-539 CNS it was -1.86% (active); in the experiment on UACC-257 melanoma, 33.7%. Besides, the growth with M14 melanoma was 9.15% (active); in the experiment with HCT-15 colon, 41.5%.
For the compound `N#CSCC1CC(O)(c2ccccc2)CC(c2ccc(Cl)cc2)O1` (stereo not given), the growth in the experiment on NCI-H23 lung is 35.6%; in the experiment on NCI-H226 lung, 89.3%; in the experiment on NCI-H322M lung it was 52.4%; in the experiment with HOP-62 NSCLC, 75.1%; in the experiment with NCI-H460 lung, 37.2%; in the experiment with NCI-H522 lung, 4.64% (active). The growth with A549/ATCC NSCLC is 68.5%; in the experiment with 786-0 renal, 37%; with COLO 205 colon, 59.2%; in the experiment with DU-145 prostate it was 33%; in the experiment on K-562 leukemia it was 44.8%; in the experiment with MALME-3M melanoma it was 7.26% (active). For the same compound, the growth in the experiment with MDA-MB-231 breast was 60.8%; in the experiment on RXF 393 renal it was 9.83% (active); with SF-268 CNS it was 34.6%; in the experiment with SF-295 CNS, 46.6%; with SF-539 CNS, 58.8%; in the experiment on UACC-257 melanoma, 87.8%. The growth with M14 melanoma is 9.35% (active); with HCT-15 colon, 58.8%.
